# Experiment: MM1S cell viability effects, profiling panel, calcein-AM fluorescence, 48 h, basal (AID 1165);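 also: viability of MM1S multiple myeloma cells under basal unstimulated conditions; test concentration not given here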
# Settings: higher = more signal
row,Compound,z-score
1,COCCOC(=O)N1C(=O)[C@@]2(c3cc(C#Cc4ccc(OC)cc4)ccc31)[C@H](c1ccc(OCCO)cc1)N1[C@H](c3ccccc3)[C@H](c3ccccc3)OC(=O)[C@H]1[C@@H]2C(=O)NC[C@H](O)c1ccccc1,-0.291
2,CC1CC/C=C\[C@H]2OC34C=CCN(Cc5ccccc5)C(=O)[C@H]3N(CCCCCCO)C(=O)[C@@H]4C2C(=O)O1 (stereo partly specified),1.41
3,[N-]=[N+]=Nc1ccccc1[C@@H]1OC(c2ccc(OCCCO)cc2)=N[C@]1(CCS(=O)(=O)c1ccccc1)C(=O)NCC(O)CO (stereo partly specified),-0.662
4,COC(=O)[C@@]1(Cc2ccccc2)[C@H]2c3cc(C(=O)N(C)C)n(CCSC(=N)N)c3C[C@H]2CN1C(=O)c1ccccc1,-0.948
5,CC(C)[Si](C#CCCc1ccccc1)(O[C@H](c1ccccc1)c1cn(Cc2ccccc2)nn1)C(C)C,-0.505
6,O=C(NCc1ccc(F)cc1)[C@H]1C[C@H]2C(=O)N3CCC[C@H]3C(=O)N2[C@H]1c1ccc(O)cc1,-0.896
7,COC(=O)[C@]1(Cc2ccccc2)N=C(c2ccc(OCCCO)cc2)O[C@@H]1c1ccccc1CN=[N+]=[N-],-3.55
8,CC(C)C[C@@H]1NC(=O)[C@@H]2C[C@H](C(=O)NCCCCCCNC(=O)CS)[C@H](c3cccc(OCCO)c3)N2C1=O,-0.505
9,O=C1O[C@@H](c2ccccc2)[C@@H](c2ccccc2)N2[C@@H](c3ccc(OCCO)cc3)[C@]3(C(=O)Nc4ccc(C#CCCO)cc43)[C@@H](C(=O)O)[C@H]12,0.942
10,CCCC[C@H]1C[C@@H]1[C@@H]1N(C(C)=O)[C@H](c2cccc(OC)c2)CC12CC2,-0.762
11,C=C(COC)/C(=C/C[C@@H](OC(C)=O)c1ccccc1OCCO)c1cnc2ccccc2c1,-2.48
12,CN(C)CCCNC(=O)[C@@]1(C)c2ccccc2C(=O)N(Cc2ccc(OC(F)(F)F)cc2)[C@H]1c1ccc(CO)cc1,-0.0385
13,C=CC[C@]1(C(=O)NCC(O)CO)COC(c2ccc(OCCCO)cc2)=N1 (stereo partly specified),-0.244
14,C=CCC(OC(C)=O)[C@@H]1[C@@H](N(Cc2cccc3ccccc23)C(=O)c2ccc(-c3ccccc3)cc2)c2cc(OCCCO)ccc2N1C(=O)Cc1ccc2ccccc2c1 (stereo partly specified),-1.54
15,CCCCCC1=C2CNC(CC(C)C)(C(=O)OC)C=C2C(C)C1=O (stereo unspecified),-0.227
16,CN1C(=O)[C@@H]2[C@@H](CC(COc3ccccc3)=C3[C@@H](CCc4ccccc4)OB(O)C[C@@H]32)C1=O,-2.31
17,COC(=O)[C@@]1(Cc2ccc(OC)cc2)[C@H]2c3cc(C(=O)N4CCCC4)n(Cc4ccc(C(F)(F)F)nc4)c3C[C@H]2CN1C(=O)c1ccccc1,-1.03
18,C=CCC(OC(C)=O)[C@@H]1[C@@H](N(Cc2cc3ccccc3o2)C(=O)Cc2ccc(OC)cc2)c2cc(OCCCO)ccc2N1C(=O)c1ccc2ccccc2n1 (stereo partly specified),0.307

row,Compound,z-score
1,[N-]=[N+]=Nc1ccccc1[C@@H]1OC(c2ccc(OCCCO)cc2)=N[C@]1(Cc1ccccc1)C(=O)NCCN1CCOCC1,-2.37
2,COc1ccc(C(=O)Nc2cccc(CN3C(=O)[C@]4(O[C@H](CC(=O)N5Cc6ccccc6C[C@H]5CO)[C@@H]([Si](C)(C)c5ccc(OC)cc5)[C@@H]4C)c4ccccc43)c2)cc1,-0.253
3,C=CCN1C(=O)[C@@]2(O[C@@H](CCn3cc([C@H](O)c4ccccc4)nn3)[C@H]([Si](C)(C)c3ccc(OC)cc3)[C@H]2C)c2cc(N3C(=O)c4cccc5cccc3c45)ccc21,-1.87
4,CC(C)(C)N1CC=CC23O[C@@H]4/C=C\CCCOC(=O)C4[C@H]2C(=O)N(CCCCCO)[C@@H]3C1=O (stereo partly specified),1.59
5,CN(C)CCCC[C@@H]1NC(=O)[C@@H]2C[C@H](C(=O)NCCCCCCNC(=O)CS)[C@H](c3ccc(O)cc3)N2C1=O,-0.0172
6,CC1CC/C=C\[C@H]2OC34C=CCN(CCN5CCOCC5)C(=O)[C@H]3N(CCCO)C(=O)[C@@H]4C2C(=O)O1 (stereo partly specified),1.22
7,COc1ccccc1CN1C(=O)c2ccccc2[C@](Cc2ccccc2I)(C(=O)NCC(C)C)[C@@H]1c1ccc(CO)cc1,-0.746
8,COCC(=C=CC[C@H](O)c1ccccc1OCCO)C[C@H](O)COCc1ccccc1,-2.02
9,O=C(NC1CC1)[C@@H]1c2ccccc2C(=O)N(Cc2ccc(OC(F)(F)F)cc2)[C@H]1c1ccc(CO)cc1,0.0839
10,O=C1C2C=CC(C(O)c3c(F)cccc3Cl)N(Nc3ccc([N+](=O)[O-])cc3)C2C(=O)N1c1ccccc1 (stereo unspecified),0.19
11,C[C@@H]1NC(=O)C([C@@H](C)OCc2ccccc2)NC(=O)[C@@]23C(=O)N[C@@H](Cc4ccccc4)C2[C@H](C)[C@@]2(C)O[C@H]2C3/C=C/C/C=C\CNC1=O (stereo partly specified),-0.129
12,CC1CC/C=C\[C@H]2OC34C=CCN(c5ccc(Cl)cc5)C(=O)[C@H]3N(CCCCCCO)C(=O)[C@]4(C)C2C(=O)O1 (stereo partly specified),1.88
13,CC1=C([C@H](O)CCc2ccccc2)[C@H](CO)n2c(=O)n(-c3ccccc3)c(=O)n2C1,0.5
14,CCOC(=O)C[C@H]1[C@H](OC(=O)Cc2ccc3c(c2)OCO3)[C@@H](NC(=O)Cc2ccc(OC)cc2)c2cc(OCCCO)ccc2N1C(=O)Cc1ccc(OC)cc1,0.405
15,COc1ccc(C(O)C2C=CC3C(=O)NC(=O)C3N2Nc2ccc(Cl)cc2Cl)c2ccccc12 (stereo unspecified),-3.8
16,C=C1C(=O)C=C2CN(C(=O)c3ccccc3)[C@@](Cc3ccc(OC)cc3)(C(=O)OC)[C@@H]12,-1.73
17,COC(=O)[C@@]1(Cc2ccccc2)[C@H]2c3cc(C(=O)N(C)C)n(Cc4ccc(S(C)(=O)=O)cc4)c3C[C@H]2CN1C(=O)c1ccccc1,0.0168
18,CCCNC(=O)[C@@]1(c2ccc([N+](=O)[O-])cc2)CC(=O)N(C(C)C)[C@@H]1c1ccc(CO)cc1,0.167

# — PubChem BioAssay
